Reference: PubChem BioAssay (NCI)
About 83,000 compounds went through this panel and 20% of them were active in at least one assay; those are over-represented in the sample as a whole.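 Cells were grown in 96-well plates and exposed to the test compound at a single concentration for 48 hours; results are reported as percent growth, with values below 10 considered active.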 Unmarked numbers belong to inactive results. Activity calls are given as the source filed them.

Legend:
Test in all cases: NCI-60 one-dose screen, 48 h (100 = growth as untreated, 0 = no growth, -100 = all killed)
Conditions in all cases: 10 µM unless noted
SR leukemia = test system: SR leukemia
RPMI-8226 leukemia = test system: RPMI-8226 leukemia
OVCAR-8 ovarian = test system: OVCAR-8 ovarian
OVCAR-5 ovarian = test system: OVCAR-5 ovarian
OVCAR-4 ovarian = test system: OVCAR-4 ovarian
SK-OV-3 ovarian = test system: SK-OV-3 ovarian
IGROV1 ovarian = test system: IGROV1 ovarian
OVCAR-3 ovarian = test system: OVCAR-3 ovarian
HS 578T breast = test system: HS 578T breast
NCI/ADR-RES ovarian = test system: NCI/ADR-RES ovarian
T-47D breast = test system: T-47D breast
BT-549 breast = test system: BT-549 breast
MDA-MB-435 melanoma = test system: MDA-MB-435 melanoma
SW-620 colon = test system: SW-620 colon
MCF7 breast = test system: MCF7 breast
HCT-116 colon = test system: HCT-116 colon
HCC-2998 colon = test system: HCC-2998 colon
KM12 colon = test system: KM12 colon

| SMILES | growth (SR leukemia) | growth (RPMI-8226 leukemia) | growth (OVCAR-8 ovarian) | growth (OVCAR-5 ovarian) | growth (OVCAR-4 ovarian) | growth (SK-OV-3 ovarian) | growth (IGROV1 ovarian) | growth (OVCAR-3 ovarian) | growth (HS 578T breast) | growth (NCI/ADR-RES ovarian) | growth (T-47D breast) | growth (BT-549 breast) | growth (MDA-MB-435 melanoma) | growth (SW-620 colon) | growth (MCF7 breast) | growth (HCT-116 colon) | growth (HCC-2998 colon) | growth (KM12 colon) |
| --- | --- | --- | --- | --- | --- | --- | --- | --- | --- | --- | --- | --- | --- | --- | --- | --- | --- | --- |
| CSc1ccc(/C=C2\C=C(CC(=O)NCc3ccc(C(=O)c4ccccc4)cc3)c3cc(F)ccc32)cc1 | 10.3% | 15.2% | 1.81% (active) | 25.2% | 10.9% | -34.4% (active) | 10.3% | -60.1% (active) | 2.68% (active) | -34.6% (active) | 31.6% | 25.7% | -47.8% (active) | 9.98% (active) | -2.9% (active) | -28% (active) | -0.5% (active) | -61.4% (active) |
| COc1ccc(/C=C/C(=O)CCC(=O)O)cc1OC | 98.5% | 105% | 109% | 95.4% | 99% | 91% | 108% | 109% | 105% | 111% | 93.1% | 109% | 106% | 105% | 97.1% | 104% | 125% | 103% |
| COc1ccc(-c2nc(SCCC(C)C)nc(Nc3ccc(C(=O)O)cc3)c2C#N)cc1 | 77.3% | 62.9% | 93.9% | 105% | 89.2% | 109% | 110% | 97.5% | 94.2% | 102% | 71.7% | 82.6% | 99.3% | 101% | 80.5% | 84.4% | 104% | 86.3% |
| S=C(S)Oc1cccc2cccnc12 | 87.7% | 106% | 108% | 108% | 92.2% | 100% | 86.1% | 120% | 96.2% | 106% | 107% | 98.4% | 104% | 105% | 95.8% | 95.9% | 113% | 109% |
| O=c1c2cc(Cl)ccc2oc2ccc(OCCCCCN3CCCCCC3)cc12 | 47.5% | 60.3% | 82.1% | 97.9% | 91.8% | 78.9% | 90.6% | 81.5% | 83% | 85.7% | 74.4% | 79% | 80.8% | 84.6% | 75.3% | 57.8% | 88.5% | 84.8% |
| O=S1(=O)NCCN1CCNc1nccc(-c2c(-c3cccc(O)c3)nc3sccn23)n1 | 62.2% | 102% | 103% | 91.9% | 131% | 97.4% | 105% | 108% | 95.9% | 107% | 106% | 135% | 34.7% | 127% | 103% | 97.8% | 113% | 108% |
| CC1OC(n2c3ccccc3c3c4c(c5c6ccccc6[nH]c5c32)C(=O)N(CCN2CCOCC2)C4=O)CC(O)C1O (stereo unspecified) | 10.7% | 27.8% | 32.4% | 61.7% | 46.5% | 6.84% (active) | 48.3% | 48.2% | 63.6% | 26.4% | 11% | 36.9% | 41.5% | 27.8% | 13.3% | 24.3% | 30% | 30.7% |
| CNC(=O)c1c(NC(=O)c2ccc(C(C)C)cc2)sc2c1CCC(=O)C2 | 2.8% (active) | -26.2% (active) | 11% | -45.9% (active) | -74.3% (active) | -3.87% (active) | -52.7% (active) | -10.8% (active) | 19.1% | -7.01% (active) | -36.6% (active) | -11.2% (active) | 9.66% (active) | -35.5% (active) | 0.569% (active) | -31.2% (active) | -55.3% (active) | -17.9% (active) |
| COc1ccc2[nH]cc(C3(c4c[nH]c5ccc(OC)cc45)C(=O)Nc4ccc(F)cc43)c2c1 | 11.8% | 40.9% | 94.4% | 94.1% | 86.7% | 94.5% | 74.2% | 86.6% | 73.4% | 94% | 93.7% | 80.1% | 9.03% (active) | 25.9% | 66.2% | 69% | 72% | 51.1% |
| NS(=O)(=O)c1ccc(CCn2c(SCC(=O)N/N=C/c3ccccc3O)nc3ccccc3c2=O)cc1 | 19.9% | 32.1% | 36.9% | 69.2% | 83.3% | 59.2% | 64.4% | 23.8% | 37.5% | 92.3% | 49.2% | 53.9% | 3.97% (active) | 26.1% | 21.7% | 16.9% | 86.8% | 34% |
| COc1cccc(-c2nc3sccn3c2-c2ccnc(NCCN3CCCN(C)S3(=O)=O)n2)c1 | 66.7% | 103% | 98.6% | 102% | 78% | 62.4% | 72.7% | 91.2% | 97.5% | 84.9% | 72.4% | 100% | 57.7% | 131% | 106% | 78.1% | 114% | 100% |
| Oc1c(C(Nc2ccccc2Br)c2ccccc2)ccc2cccnc12 (stereo unspecified) | 1.95% (active) | 45.8% | 23.5% | 44.5% | 31.4% | 35.2% | 20.1% | 32.8% | 59.2% | 2.07% (active) | 29.9% | 28.3% | 35.7% | 33.7% | 21% | 20% | 30.1% | 32.3% |
| COc1ccccc1CNCCCN1C(=O)c2ccc3c4c(ccc(c24)C1=O)C(=O)N(CCCNCCCN)C3=O | 10% | 17.5% | -24.4% (active) | 37.9% | -99.3% (active) | 34.7% | -2.92% (active) | -19.3% (active) | 30.7% | 33.7% | -21.6% (active) | 55% | -69.4% (active) | -7.85% (active) | -42.7% (active) | -1.03% (active) | -5.58% (active) | 1.76% (active) |
| CC(=O)Oc1ccccc1C(=O)Nc1ncc([N+](=O)[O-])s1 | 13.1% | 7.09% (active) | 51.3% | 63.3% | 55.2% | 85.5% | 26.2% | 5.56% (active) | 15.6% | 20.6% | 61.7% | -29.4% (active) | 24.2% | 26.7% | 49.7% | 3.62% (active) | 23.3% | 24.7% |
| CC[C@H](C)[C@H](N)C(=O)O | 90.7% | 104% | 107% | 97.7% | 109% | 107% | 106% | 111% | 91.7% | 104% | 104% | 108% | 98.8% | 103% | 103% | 115% | 106% | 99.5% |
| C=CCCCCOc1cccc(/C=C2\N=C3SCCCN3C2=O)c1 | 125% | 103% | 101% | 106% | 87.6% | 97.7% | 88.6% | 107% | 112% | 95.6% | -2.85% (active) | 94.4% | 106% | 103% | 88.9% | 86.2% | 100% | 98.4% |
| COc1cc(C2CC(c3ccccc3)=NN2C=O)ccc1Oc1ccnc2cc(Cl)ccc12 (stereo unspecified) | 50.4% | 32.1% | 38.7% | 84.2% | 35% | 86.6% | 80.1% | 69.9% | 76.2% | 22.9% | 33.6% | 46% | 36% | 87.9% | 50.5% | 54.7% | 87.4% | 49.9% |
